High-throughput results as filed in PubChem.
GLP1R cytotox: qHTS of GLP-1 Receptor Inverse Agonists: Cytotox Screen; HEK293 cAMP-luciferase reporter cells, luminescence, 24 h; Potency, µM (titrated, usually from 38.3 µM), without a hit: at the top dose activity change, negative = inhibition, usual class: inhibitors; 410,000 tested, 0.13% active; AID 624418, 2012;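 note: loss of luciferase light is scored as toxicity; % is set by controls: 0 for no effect and ±100 for the full control effect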
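Seeding density was 200 cells/uL; after overnight-length (12 h) culture, 23 nL compounds went on for 24 h at 37 °C. Readout used a luciferase detection reagent, luminescence taken after 12 min at room temperature.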
GLP1R ag: qHTS of GLP-1 Receptor Agonists; HEK293 GLP-1R CRE-luciferase, luminescence, 4-6 h; cells express a hypersensitive GLP-1R form; Glucagon-like peptide 1 receptor (Homo sapiens), P43220; 380,000 tested, 0.007% active; Potency, µM (highest dose often 45.6 µM), without a hit: at the top dose activation, usual class: activators; AID 624172, 2012; note: % of control where 0% means no effect
Target sequence (P43220 whole entry, looked up): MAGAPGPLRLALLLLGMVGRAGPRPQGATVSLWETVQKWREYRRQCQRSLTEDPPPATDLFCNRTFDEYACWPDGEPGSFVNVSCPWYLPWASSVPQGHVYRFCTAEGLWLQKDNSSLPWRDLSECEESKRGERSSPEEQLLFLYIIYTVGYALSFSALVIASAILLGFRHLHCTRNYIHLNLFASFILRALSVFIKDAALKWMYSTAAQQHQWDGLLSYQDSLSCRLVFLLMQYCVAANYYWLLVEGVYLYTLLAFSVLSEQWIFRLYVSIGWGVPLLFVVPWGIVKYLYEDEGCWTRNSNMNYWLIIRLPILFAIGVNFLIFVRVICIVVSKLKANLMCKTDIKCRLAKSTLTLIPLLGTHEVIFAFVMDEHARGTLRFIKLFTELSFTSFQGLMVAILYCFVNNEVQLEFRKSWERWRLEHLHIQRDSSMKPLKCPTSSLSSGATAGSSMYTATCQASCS
GLP1R inv ag: qHTS of GLP-1 Receptor Inverse Agonists (Inhibition Mode) | 410,000 tested, 1.6% active | Potency, µM (doses to about 38.3 µM), for inactives: top-dose activity change, negative = inhibition, most hits filed as inhibitors | Glucagon-like peptide 1 receptor (Homo sapiens), P43220 | HEK293 GLP-1R CRE-luciferase, luminescence, 24 h; GLP-1R form is constitutively active; note: % is set by controls: 0 for no effect and ±100 for the full control effect; nearly all actives have a fitted effect of over 55% in size
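Readout was luciferase luminescence, measured 12 min after detection reagent at room temperature. Beforehand, GLP-1R reporter HEK293 cells had sat 12 h, then received compounds for 24 hr at 37 deg C.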
BRCA1 expr up: qHTS Assay to Identify Small Molecule Activators of BRCA1 Expression. 380,000 tested, 1.1% active. MCF7-BRCA1-FFLuc reporter, luminescence, 48 h; response scale: scaled: vehicle 0%, 10 µM genistein 100%. Potency, µM (doses to about 46.1 µM), inactives show top-dose activation, most hits filed as activators. AID 624202, 2012; note: nearly all actives have a fitted effect of over 80% in size
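Reporter cells (MCF7, BRCA1 promoter-firefly luciferase) received library compounds across a concentration series for 48 h. End-point luminescence was measured and concentration-effect curves derived after normalization.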
Starred values were filed as active, the others as inactive; ? = inconclusive; · = not tested or not shown; [ ] = dose if it differs, or a comment. In the library only some 2.6% were active in any assay of this set; here they are far more common. Calls come from the whole dose curve; as a rule, active = well fitted curve in the direction sought with a large enough effect; inconclusive = small, poorly fitted or top-dose-only effect, or another doubt; inactive = no such curve, though single readings can be large; an effect the other way counts as inactive or inconclusive. Potency is the fitted concentration of half-maximal effect.

SMILES	GLP1R cytotox	GLP1R ag	GLP1R inv ag	BRCA1 expr up
CCCc1nc2ccc(C)cn2c1Cc1ccc(C)cc1	-1.8%	7.9%	-6.9%	7.08µM*
Nc1c(C(=O)Nc2ccc3c(c2)OCCO3)nnn1Cc1ccc(F)cc1	-1.4%	0.4%	7.5%	8.91µM*
CN(C)c1ccc(/C=N/NC(=O)COc2ccccc2)cc1	-10.0%	0.3%	4.8%	91.0%
CCOC(=O)c1ccc(NC(=O)c2oc3c(c2C)-c2nn(Cc4ccccc4Cl)cc2CC3)cc1	-6.5%	·	?	·
CCC(=O)Nc1ccc(NC(=O)c2ccccn2)cn1	1.1%	-12.4%	?	?
CCc1nn(CC(=O)NCc2ccco2)c(=O)c2cc3cc(F)ccc3n12	3.8%	·	16.5%	·
Cn1c(C(=O)NC2CCCCC2)cc2sccc21	-20.7%	-0.1%	0.0%	5.62µM*
CC(=O)c1cccc(NC(=O)Cn2c(=O)c(CNc3ccc(C)cc3)cc3cc4c(cc32)OCCO4)c1	2.3%	7.8%	11.2%	1.4%
COc1ccc(CNc2nc(-c3ccccc3)nn2C(=O)c2ccc([N+](=O)[O-])cc2)cc1	-11.5%	0.9%	2.3%	11.2µM*
Cc1ccc(S(=O)(=O)N2[C@@H](c3ccc(C(C)C)cc3)C(C(=O)O)=C[C@H]2C(C)(C)C)cc1	-16.5%	0.8%	10µM*	-14.7%
C#CCOc1ccc(C2C(C(=O)OC)=C(C)NC3=C2C(=O)c2ccccc23)cc1OCC (stereo not drawn)	-24.0%	·	?	·
COc1ccc(NC(=S)Nc2cc(C)ccn2)c(OC)c1	-5.9%	1.6%	-14.0%	78.7%
COc1ccc2sc(NC(=O)CC(C)C)nc2c1	-16.5%	-1.7%	0.0%	5.62µM*
CN(C)S(=O)(=O)c1ccc(N2C(=O)CC2(/C=C/c2ccccc2)C(=O)NC2CCCC2)cc1 (stereo not drawn)	-4.0%	-2.8%	5.9%	-2.7%
CCCCCCN1C[C@H](n2cc(C3CC3)nn2)[C@@H](O)C[C@@H]1c1ccc(Cl)cc1	-7.4%	14.6%	?	0.1%
COc1ccc(S(=O)(=O)N(CC(=O)N2CCN(c3ccccc3OC)CC2)c2ccccc2)cc1	-9.6%	-3.3%	10µM*	-69.4%
Cc1c(Cl)cccc1-n1nnc(-c2nc(-c3ccc4c(c3)OCO4)no2)c1C	-9.7%	·	2.8%	·
CC(C)C[C@H](CO)N(Cc1ccccc1)S(=O)(=O)N(Cc1ccccc1)[C@@H](CO)CC(C)C	?	-1.4%	5.62µM*	-68.2%
NS(=O)(=O)c1ccc(CNC(=O)c2ccc3ccccc3n2)cc1	-0.8%	9.6%	3.7%	-18.4%
O=C(C1CCN(Cc2cc(Cl)ccc2O)CC1)N1CCN(Cc2ccccc2)CC1	-2.5%	-8.0%	7.08µM*	-32.3%
CCCC(c1nnnn1Cc1ccc(OC)cc1)N1CCN(c2ccccc2OC)CC1 (stereo not drawn)	0.3%	16.0%	10µM*	-30.2%
CCC1CCCCN1C(=O)CSc1nnc(-c2cccc(Cl)c2)o1 (stereo not drawn)	-9.3%	-1.3%	?	10µM*
CN(C)c1ccc(N=Nc2ccc(S(N)(=O)=O)cc2)cc1	?	0.1%	-5.6%	2µM*
CC1CCc2sc(C(=O)NC(C)C3CCCO3)cc2C1 (stereo not drawn)	-0.2%	3.9%	-7.6%	?
CN1CCC(N2CCN(C3CN(CCc4ccccc4)S(=O)(=O)C3)CC2)CC1 (stereo not drawn)	5.7%	5.6%	-21.8%	7.7%
SMILES	GLP1R cytotox	GLP1R ag	GLP1R inv ag	BRCA1 expr up
CC1COC(=O)C(NNc2ccc(Cl)c(Cl)c2)=N1 (stereo not drawn)	?	-0.6%	2.24µM*	-21.2%
Cc1ccc(CN(Cc2ccco2)C(=O)COc2cc(C)c(Cl)c(C)c2)cc1	15.0%	·	?	-41.1%
CCn1ncc(Br)c1C(=O)Nc1ccc(C(C)C)cc1	3.2%	?	8.91µM*	19.3%
CC1C(=O)C(C)C(c2cc(Cl)ccc2O)NC1c1cc(Cl)ccc1O (stereo not drawn)	?	-2.8%	5.62µM*	-74.3%
CC(C)(C)c1ccc(C(=O)NCC(c2cccs2)S(=O)(=O)c2ccccc2)cc1 (stereo not drawn)	1.1%	·	2.82µM*	·
COc1ccc(CNc2nc(-c3ccccc3)nn2C(=O)c2cccs2)cc1	1.1%	2.3%	2.1%	43.5%
